# From PubChem BioAssay (NCI)
# Compounds without any hit were thinned out: in the full panel of roughly 83,000, 20% have a hit.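 Growth was measured after 48 h exposure to one concentration of compound in 96-well plates. Values under 10 count as active.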 Active and inactive are the calls of the source.
# System: HCT-116 colon
# Assay: NCI-60 one-dose screen, 48 h (100 = growth as untreated, 0 = no growth, -100 = all killed)
# Conditions: 10 µM
row,Structure (SMILES),growth
1,COc1ccc(-c2cc(C(=O)N=Nc3c(O)[nH]c4ccc(Br)cc34)c3ccccc3n2)cc1,16.9% (inactive)
2,CC(=O)c1ccc(Nc2nc(SCCC(C)C)nc(-c3ccc(F)cc3)c2C#N)cc1,22% (inactive)
3,Clc1cccc(N/N=C/c2c[nH]c3ccccc23)n1,23.4% (inactive)
4,O=[N+]([O-])c1ccc(-c2nc(-c3ccccc3)c(-c3ccccc3)n2-c2ccc(S(=O)(=O)Nc3ncccn3)cc2)cc1,30.6% (inactive)
5,O=C(CSc1nnc(-c2ccc3nc(-c4ccc(Cl)cc4)[nH]c3c2)o1)Nc1ccc(Cl)cc1,-48.9% (active)
6,CCOC(=O)c1c(CSc2ccccc2)n(C)c2cc(CN(C)C)c(O)c(CN(C)C)c12,10.9% (inactive)
7,N#Cc1c(NC(=O)c2cccc(C(F)(F)F)c2)sc2c1CCC(O)=C2,40.4% (inactive)
8,Cc1ccc(-c2nc(Nc3ccc(S(N)(=O)=O)cc3)c3ccccc3n2)cc1,34.7% (inactive)
9,Cc1ccc2nc(COc3ccc(C(=O)NNC(=S)NC(=O)c4ccccc4)cc3)[nH]c2c1,38.5% (inactive)
10,O=C(CNc1nc(-c2ccccc2)cs1)Nc1cccc([N+](=O)[O-])c1,-34.2% (active)
11,CC(=O)Nc1ccc(-c2cn(-c3cccc(C(=O)Nc4cccc(OC(F)(F)F)c4)c3)nn2)cn1,88.6% (inactive)
12,OCCCNc1oc(-c2ccccc2)nc1[P+](c1ccccc1)(c1ccccc1)c1ccccc1,7.82% (active)
13,CC(C)Sc1nc(NC2CC2)c(C#N)c(-c2ccccc2)n1,46.7% (inactive)
14,OCCNc1oc(-c2ccccc2)nc1[P+](c1ccccc1)(c1ccccc1)c1ccccc1,7.76% (active)
15,C/C(=C\c1ccc(O)cc1O)c1ccc2ccc(O)cc2[o+]1,26.9% (inactive)
16,Cc1noc2c(Cc3ccc([N+](=O)[O-])cc3)nn(CC(=O)N/N=C/c3ccc(Cl)cc3)c(=O)c12,21.7% (inactive)
17,CCOC(=O)CNC(=O)CN(Cc1ccccc1)C(=O)[C@@]1(C)CCC[C@]2(C)[C@H]3CC4C(C(C)C)=C[C@]3(CC[C@H]21)[C@@H]1C(=O)CCC(=O)[C@H]41,36.5% (inactive)
18,O=C(CSc1nnc(-c2c[nH]c3ccccc23)n1-c1ccccc1)c1ccc(Cl)cc1,45.7% (inactive)
19,COc1ccc(-c2cc(C(=O)N=Nc3c(O)[nH]c4ccc(F)cc34)c3ccccc3n2)cc1,39.7% (inactive)

row,Structure (SMILES),growth
1,O=C1Nc2ccc(Cl)cc2/C1=C/c1ccc(OCc2ccccn2)cc1,28.5% (inactive)
2,Cc1noc2c(Cc3ccccc3)nn(CC(=O)N/N=C/c3ccc(Cl)cc3)c(=O)c12,26.4% (inactive)
3,COc1ccc2[nH]c(=O)c(CSc3cccc(N)c3)cc2c1,52.5% (inactive)
4,COc1ccc(C(=O)/C=C/c2cc(F)cc(C(F)(F)F)c2)cc1S(N)(=O)=O,-55% (active)
5,Nc1cc(-c2cccc(C(=O)NCc3ccc4c(c3)OCO4)c2)ccn1,95.1% (inactive)
6,Cc1ccc(/C(N)=N/c2sc(-c3ccccc3)nc2-c2ccccc2)cc1,53.5% (inactive)
7,CN(C(=O)c1ccc(C(C)(C)C)cc1)c1sc2c(c1C#N)CCC(=O)C2,-9.14% (active)
8,O=C(NO)c1ccc(CNC(=O)[C@H]2Cc3c([nH]c4ccccc34)[C@H](c3ccccc3)N2)cc1,10.1% (inactive)
9,COc1ccc2cc([C@H](C)C(=O)NCc3ccccc3)ccc2c1,37% (inactive)
10,Cc1noc2c(Cc3ccccc3)nn(CC(=O)N/N=C/c3ccc(F)cc3)c(=O)c12,35% (inactive)
11,COc1cnc2c(c1)C(=O)c1c-2n(CCCNCCO)c(=O)c2cc(OC)c(OC)cc12,1.67% (active)
12,CN1CCc2c(sc3ncnc(N/N=C/c4cn(-c5ccccc5)nc4-c4ccc(Cl)cc4)c23)C1,2.65% (active)
13,N#Cc1c(NC(=O)c2ccc(C(F)(F)F)cc2C(F)(F)F)sc2c1CCC(=O)C2,0.663% (active)
14,O=C1N/C(=N\c2nccs2)S/C1=C\c1cccs1,15.5% (inactive)
15,CC(=O)c1ccc(Nc2nc(SC(C)C)nc(-c3ccccc3)c2C#N)cc1,8.81% (active)
16,O=C(CNc1nc(-c2ccccc2)cs1)Nc1ccc([N+](=O)[O-])cc1Cl,21.4% (inactive)
17,O=C(NO)c1ccc(Cn2ccc3c(Nc4ccccc4)ncnc32)cc1,-9.89% (active)
18,O=C(NO)c1ccc(CN2CCN(c3nc(-c4ccccc4)c4ccccc4n3)CC2)cc1,18.9% (inactive)
